Screens from PubChem.
KKLEB tox: CF airway cell cytotoxicity counter-screen; KKLEB CF airway cells viability, ATPlite luminescence, overnight; stronger effect = lower value; cells stimulated with P. aeruginosa culture filtrate; activity change (cytotoxicity), % at 5 µM; actives 0.36% (n = 360,000); AID 602141;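 active = corrected activity change at or below -50% at 5 µM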
CF NFkB inh: inhibitors of cystic fibrosis induced NF-kB | KKLEB NF-kB-GFP reporter, PAF-induced, GFP fluorescence overnight | inhibition, % at 5 µM | actives 0.86% (n = 360,000) | AID 588850;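 active = at least 50% inhibition at 5 µM, scaled per plate between neutral and stimulator controls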;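 also: PAF is a Pseudomonas aeruginosa culture filtrate used as stimulus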
EBV LMP1 NFkB: inhibitors of Epstein-Barr LMP1-induced NF-kappaB reporter; LMP1-induced NF-kappaB luciferase reporter cells, luminescence; inhibition, % at 12.5 µM; actives 0.69% (n = 350,000); AID 504558; in the data active = inhibition above about 41%
Shn3 inh set2: inhibitors of Schnurri-3 3'UTR reporter in osteoblasts; Clone20 osteoblast Shn3 3'UTR firefly luciferase, 24 h; inhibition, % at 12.5 µM; actives 0.52% (n = 360,000); AID 588674;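 active = mean inhibition of at least 75% with every replicate also reaching 75%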
Peg3 promoter: Peg3 promoter activity inhibition; HeLa PEG-Prom luciferase reporter, luminescence, overnight; inhibition, % at 20 µM; actives 1.7% (n = 360,000);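 active = inhibition of at least 50% at 20 µM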
MITF TRPM1 inh: MITF TRPM1 promoter inhibition in SK-MEL-5 cells. inhibition, % at 12.5 µM. SK-MEL-5 TRPM1 promoter luciferase, 24 h. actives 0.83% (n = 330,000). AID 488899;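 active = mean inhibition across replicates of 60% or more, whatever share of single replicates reaches that level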
CF NFkB conf: CF NF-kB inhibition confirmation, single concentration. KKLEB CF airway cells, PAF-induced NF-kB-GFP fluorescence, overnight. actives 64% (n = 1,300). shares compounds with CF NFkB inh. AID 602472. inhibition, % at 5 µM; in the data active = inhibition above about 40%;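 also: stimulus PAF is a Pseudomonas aeruginosa filtrate and not platelet activating factor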
Hits are given with their value. An excerpt weighted towards active compounds, which were near 2.9% of everything screened.

For CCN(CC)Cc1c(O)ccc2c(-c3ccccc3)cc(=O)oc12 the results were KKLEB tox inactive, CF NFkB inh inactive, EBV LMP1 NFkB inactive, Shn3 inh set2 inactive, Peg3 promoter inactive and MITF TRPM1 inh inactive.
For CCOC(=O)Oc1c(OC)cc(C(=O)O[C@@H]2C[C@@H]3CN4CCc5c([nH]c6cc(OC)ccc56)[C@H]4C[C@@H]3[C@H](C(=O)OC)[C@H]2OC)cc1OC the results were KKLEB tox inactive, CF NFkB inh 77.4, EBV LMP1 NFkB 45.8, Shn3 inh set2 93.0, Peg3 promoter inactive, MITF TRPM1 inh inactive and CF NFkB conf 87.1.
`CC1(C)CC(=O)C=C(NC2=CC3OC(c4ccccc4)OCC3OC2=O)C1` (centres undefined) gave KKLEB tox inactive, CF NFkB inh 72, EBV LMP1 NFkB inactive, Shn3 inh set2 inactive, Peg3 promoter 64, MITF TRPM1 inh 71 and CF NFkB conf 52.
For CCC1NC(=O)c2cccnc2-n2c1nc1ccc(F)cc1c2=O (centres undefined) the results were KKLEB tox inactive, CF NFkB inh inactive, EBV LMP1 NFkB inactive, Shn3 inh set2 inactive and Peg3 promoter inactive.
`Cc1cc(N2C(=O)C(O)=C(C(=O)c3ccc(C)o3)C2c2cccc(Oc3ccccc3)c2)no1` (centres undefined) gave KKLEB tox inactive, CF NFkB inh 51, EBV LMP1 NFkB inactive, Shn3 inh set2 inactive, Peg3 promoter inactive, MITF TRPM1 inh inactive and CF NFkB conf 64.
`Cc1cccn2c(=O)c3cc(S(=O)(=O)c4ccc(F)cc4)c(=N)n(Cc4ccco4)c3nc12` gave KKLEB tox inactive, CF NFkB inh 75.5, EBV LMP1 NFkB inactive, Shn3 inh set2 inactive, Peg3 promoter inactive, MITF TRPM1 inh inactive and CF NFkB conf inactive.
CCCSc1nnc(Sc2nnnn2-c2ccccc2)s1 was read as KKLEB tox inactive, CF NFkB inh 56, EBV LMP1 NFkB inactive, Shn3 inh set2 inactive, Peg3 promoter 68, MITF TRPM1 inh inactive and CF NFkB conf inactive.
`Cc1cnc(NC(=O)CCCc2nc3ccccc3s2)s1` gave KKLEB tox inactive, CF NFkB inh 84, EBV LMP1 NFkB inactive, Shn3 inh set2 inactive, Peg3 promoter 98, MITF TRPM1 inh inactive and CF NFkB conf 89.
`COc1ccccc1COCC(O)CNCCc1ccc(C(F)(F)F)cc1` (centres undefined) gave KKLEB tox inactive, CF NFkB inh inactive, EBV LMP1 NFkB inactive, Shn3 inh set2 inactive, Peg3 promoter inactive and MITF TRPM1 inh inactive.
Cc1ccccc1C(=O)N1CCN(c2ccc(NC(=O)CSc3ccc(Cl)cc3)cc2)CC1 was read as KKLEB tox inactive, CF NFkB inh 61, EBV LMP1 NFkB 58, Shn3 inh set2 inactive, Peg3 promoter inactive, MITF TRPM1 inh inactive and CF NFkB conf 71.
For COc1ccc(N(Cc2cc(=O)[nH]c3ccccc23)C(=O)CCl)cc1 the results were KKLEB tox inactive, CF NFkB inh 75, EBV LMP1 NFkB inactive, Shn3 inh set2 inactive, Peg3 promoter 80, MITF TRPM1 inh 85 and CF NFkB conf 71.
`Nn1cnnc1SCC(=O)N1CCc2ccccc2C1` gave KKLEB tox inactive, CF NFkB inh inactive, EBV LMP1 NFkB inactive, Shn3 inh set2 inactive, Peg3 promoter inactive and MITF TRPM1 inh inactive.
For CC(C)CN(C(=O)COC(=O)c1cccnc1Cl)c1c(N)n(Cc2ccccc2)c(=O)[nH]c1=O the results were KKLEB tox inactive, CF NFkB inh inactive, EBV LMP1 NFkB inactive, Shn3 inh set2 inactive, Peg3 promoter inactive and MITF TRPM1 inh inactive.
`Cc1ccc(NC(=O)CSc2nc3cc(C(=O)NCC4CCCO4)ccc3c(=O)n2CC2CCCO2)cc1` (centres undefined) gave KKLEB tox inactive, CF NFkB inh inactive, EBV LMP1 NFkB inactive, Shn3 inh set2 inactive and Peg3 promoter inactive.
Screening O=C(N/N=C/c1ccc([N+](=O)[O-])o1)c1cc(-c2cccc(Br)c2)nc2ccccc12 returned KKLEB tox inactive, CF NFkB inh inactive, EBV LMP1 NFkB inactive, Shn3 inh set2 inactive, Peg3 promoter inactive and MITF TRPM1 inh inactive.
For N#Cc1cc2c(nc1SCC(=O)Nc1sc3c(c1C#N)CCC3)CCC2 the results were KKLEB tox inactive, CF NFkB inh inactive, EBV LMP1 NFkB inactive, Shn3 inh set2 inactive, Peg3 promoter inactive and MITF TRPM1 inh inactive.
`O=C(COC(=O)c1ccc([N+](=O)[O-])cc1)Nc1cccnc1Cl` gave KKLEB tox inactive, CF NFkB inh inactive, EBV LMP1 NFkB inactive, Shn3 inh set2 inactive, Peg3 promoter inactive and MITF TRPM1 inh inactive.
Screening COc1cccc(CNCc2ccc(OC)cc2OC)c1 returned KKLEB tox inactive, CF NFkB inh inactive, EBV LMP1 NFkB inactive, Shn3 inh set2 inactive, Peg3 promoter inactive and MITF TRPM1 inh inactive.
COc1ccc(-c2[nH]n(-c3ccc([N+](=O)[O-])cc3)c(=O)c2C=NCc2ccccc2)cc1 was read as KKLEB tox inactive, CF NFkB inh 50, EBV LMP1 NFkB inactive, Shn3 inh set2 inactive, Peg3 promoter inactive, MITF TRPM1 inh inactive and CF NFkB conf inactive.
Screening Cc1cc(F)ccc1C(O)c1ncc(-c2ccccc2Cl)[nH]1 (centres undefined) returned KKLEB tox inactive, CF NFkB inh inactive, Shn3 inh set2 inactive and Peg3 promoter inactive.
For COCCNc1nc(Nc2ccc(C)cc2C)c2sccc2n1 the results were KKLEB tox inactive, CF NFkB inh inactive, Shn3 inh set2 inactive and Peg3 promoter inactive.
For O=C1OC(Nc2nc(-c3ccc(F)cc3)cs2)c2ccccc21 (centres undefined) the results were KKLEB tox inactive, CF NFkB inh 52.8, EBV LMP1 NFkB inactive, Shn3 inh set2 inactive, Peg3 promoter inactive, MITF TRPM1 inh inactive and CF NFkB conf 70.8.
COc1ccc(C(=O)/C=C2/C(=O)Nc3ccccc32)c(OC)c1 was read as KKLEB tox inactive, CF NFkB inh 84, EBV LMP1 NFkB inactive, Shn3 inh set2 inactive, Peg3 promoter 103, MITF TRPM1 inh inactive and CF NFkB conf inactive.
Screening Cc1ccc(NC(=O)C(c2ccccc2)N2CCN(CC(=O)N3CCOCC3)CC2)cc1Cl (centres undefined) returned KKLEB tox inactive, CF NFkB inh inactive, EBV LMP1 NFkB inactive, Shn3 inh set2 inactive, Peg3 promoter inactive and MITF TRPM1 inh inactive.
For COc1ccc(-c2cc(=O)oc3c(C)c(O)ccc23)cc1 the results were KKLEB tox inactive, CF NFkB inh 83, EBV LMP1 NFkB inactive, Shn3 inh set2 inactive, Peg3 promoter inactive, MITF TRPM1 inh inactive and CF NFkB conf 92.
`CC(=O)NC(c1cccc(F)c1)c1nc(-c2cnn(C)c2)cs1` (centres undefined) gave KKLEB tox inactive, CF NFkB inh inactive, Shn3 inh set2 inactive and Peg3 promoter inactive.
Screening COc1ccc(-c2cc(=O)oc3c(C)c(OC(=O)c4cccs4)ccc23)cc1 returned KKLEB tox inactive, CF NFkB inh 72, EBV LMP1 NFkB inactive, Shn3 inh set2 inactive, Peg3 promoter inactive, MITF TRPM1 inh inactive and CF NFkB conf 96.
